According to the supplement of paper PMC10849652:
About 8,800 targets were measured; listed, in parts, are those with a hit and a random draw of the rest. About 0.5% of all pairs of compound and target were hits.

Tests used:
Experiment in all cases: log2 fold change, soluble protein after heating vs DMSO (PISA); higher = thermal stabilisation; K562 lysate, 10 uM; active = over 0.2 and 3.5 SD of the protein, either way, in both replicates (recomputed)
erlotinib = compound: C#Cc1cccc(Nc2ncnc3cc(OCCOC)c(OCCOC)cc23)c1 [erlotinib]
How it was run: (§1)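 A 30 min treatment with 10 μM compound was applied to crude K562 extract at 1 mg/mL protein in PBS pH 7.4 with 1 mM MgCl2. Heating for 3 min spanned 48°C-58°C, after which aliquots were pooled, adjusted to 0.5% NP-40 at 4°C and spun at 21,000xg for 90 min. TMTpro 16plex LC-MS/MS of the supernatant, with channel sums equalised, gave values recorded as log-two fold change in thermal stability against solvent controls, from duplicates.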

[1] = compound: C1=CC(=CC=C1C2=NC3=C(N2)C=C(C=C3)C(=O)N)OC4=CC=C(C=C4)Cl
How it was run: as §1

[2] = compound: C1=CC=C(C=C1)C2=NC(=C(N2)C3=CC=NC=C3)C4=CC(=C(C=C4)Cl)O
How it was run: as §1

IRAK-1-4 Inhibitor I = compound: C1COCCN1CCN2C3=CC=CC=C3N=C2NC(=O)C4=CC(=CC=C4)[N+](=O)[O-] [IRAK-1-4 Inhibitor I]
How it was run: as §1

[3] = compound: CC(=O)c1cnc2ccc(-c3cc(Cl)c(O)c(Cl)c3)nc2c1N[C@H]1CC[C@H](CN(C)C)CC1
How it was run: as §1

ralimetinib = compound: CC(C)(C)Cn1c(N)nc2ccc(-c3[nH]c(C(C)(C)C)nc3-c3ccc(F)cc3)nc21 [ralimetinib]
How it was run: as §1

[4] = compound: CC(C)(O)CC(=O)NCCn1ccc2ncnc(Nc3ccc(Oc4cccc(C(F)(F)F)c4)c(Cl)c3)c21
How it was run: as §1

[5] = compound: CC(C)C1=C2N=C(C=C(N2N=C1)NCC3=CC=CC=C3)NCCCCCCN
How it was run: as §1

[6] = compound: CC1=C(C(CC(=O)N1)C2=CC=C(C=C2)C(F)(F)F)C(=O)NC3=C(C=C4C(=C3)C=NN4)F
How it was run: as §1

[7] = compound: CC1=C(C2=C(C=C1)C(=O)C3=CC=CC=C3N2CCCN)C
How it was run: as §1

[8] = compound: CC1=C(C=C(C=C1)NC(=O)C2=CC(=CC=C2)N(C)C)NC(=O)C3=CC=C(C=C3)O
How it was run: as §1

[9] = compound: CC1=CC=C(C=C1)SC2=C3C=C(SC3=CN=C2)C(=O)N
How it was run: as §1

[10] = compound: C/C(=N\NC(=O)C1=CC(=CC=C1)S(=O)(=O)N2CCOCC2)/C3=C(C=CC(=C3)Cl)O
How it was run: as §1

[11] = compound: C1=CC2=C(C=CC(=C2)/C=C\3/C(=O)NC(=NCC4=CC=CS4)S3)N=C1
How it was run: as §1

[12] = compound: C1=CC=C2C(=C1)C3=NNC4=CC=CC(=C43)C2=O
How it was run: as §1

[13] = compound: C1CCN(C1)C(=O)NC2=CC=CC(=C2)NC3=NC=C(C(=N3)NCCC4=CN=CN4)Br
How it was run: as §1

[14] = compound: C1CN(CCC1(CC2=CC=C(C=C2)Cl)N)C3=NC=NC4=C3C=CN4
How it was run: as §1

[15] = compound: C1=CC2=NC=CN=C2C=C1/C=C/3\C(=O)NC(=O)S3
How it was run: as §1

ibrutinib = compound: C=CC(=O)N1CCC[C@@H](n2nc(-c3ccc(Oc4ccccc4)cc3)c3c(N)ncnc32)C1 [ibrutinib]
How it was run: as §1

[16] = compound: CC1=C(C=C(C=C1)NC(=O)C2=CC(=CC=C2)C(C)(C)C#N)NC3=CC4=C(C=C3)N=CN(C4=O)C
How it was run: as §1

Measured: log2 fold change

EIF2AK3 (UniProt Q9NZJ5)
Sequence of UniProt Q9NZJ5 (Q9NZJ5 whole entry, looked up): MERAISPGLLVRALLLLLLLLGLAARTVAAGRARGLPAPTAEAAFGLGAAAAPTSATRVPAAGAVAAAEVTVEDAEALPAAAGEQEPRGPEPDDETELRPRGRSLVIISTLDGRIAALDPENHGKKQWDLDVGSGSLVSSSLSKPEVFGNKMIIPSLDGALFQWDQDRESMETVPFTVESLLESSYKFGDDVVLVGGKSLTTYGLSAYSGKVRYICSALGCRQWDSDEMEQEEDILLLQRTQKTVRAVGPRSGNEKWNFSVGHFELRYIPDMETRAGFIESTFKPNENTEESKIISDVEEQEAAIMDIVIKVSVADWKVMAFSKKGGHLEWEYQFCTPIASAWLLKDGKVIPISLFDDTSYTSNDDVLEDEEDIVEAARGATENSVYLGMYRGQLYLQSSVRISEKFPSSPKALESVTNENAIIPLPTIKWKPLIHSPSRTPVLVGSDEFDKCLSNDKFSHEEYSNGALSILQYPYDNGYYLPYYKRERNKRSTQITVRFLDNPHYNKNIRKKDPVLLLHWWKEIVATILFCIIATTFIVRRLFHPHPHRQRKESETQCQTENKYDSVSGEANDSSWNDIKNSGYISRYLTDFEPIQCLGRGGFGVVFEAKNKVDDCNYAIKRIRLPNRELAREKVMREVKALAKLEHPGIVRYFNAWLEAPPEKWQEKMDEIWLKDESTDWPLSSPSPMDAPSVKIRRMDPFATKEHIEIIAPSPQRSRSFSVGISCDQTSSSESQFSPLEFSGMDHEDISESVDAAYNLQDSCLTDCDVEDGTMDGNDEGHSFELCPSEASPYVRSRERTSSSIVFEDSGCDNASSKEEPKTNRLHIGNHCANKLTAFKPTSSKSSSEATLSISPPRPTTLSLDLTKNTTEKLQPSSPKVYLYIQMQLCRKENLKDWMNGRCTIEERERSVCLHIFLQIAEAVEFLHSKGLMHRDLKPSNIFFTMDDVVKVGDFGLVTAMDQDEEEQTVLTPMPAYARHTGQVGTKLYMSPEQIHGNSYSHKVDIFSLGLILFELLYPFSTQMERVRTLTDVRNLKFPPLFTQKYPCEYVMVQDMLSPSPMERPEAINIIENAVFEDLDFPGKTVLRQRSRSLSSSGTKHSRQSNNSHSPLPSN
inactive: erlotinib -0.014 | [1] 0.015 | [2] -0.049 | IRAK-1-4 Inhibitor I -0.044 | [3] 0.003 | ralimetinib 0.039 | [4] -0.191 | [5] 0.012 | [6] -0.052 | [7] 0.037 | [8] -0.061 | [9] -0.07

FTSJ1 isoform 2 (UniProt Q9UET6)
Sequence of UniProt Q9UET6 (Q9UET6 whole entry, looked up): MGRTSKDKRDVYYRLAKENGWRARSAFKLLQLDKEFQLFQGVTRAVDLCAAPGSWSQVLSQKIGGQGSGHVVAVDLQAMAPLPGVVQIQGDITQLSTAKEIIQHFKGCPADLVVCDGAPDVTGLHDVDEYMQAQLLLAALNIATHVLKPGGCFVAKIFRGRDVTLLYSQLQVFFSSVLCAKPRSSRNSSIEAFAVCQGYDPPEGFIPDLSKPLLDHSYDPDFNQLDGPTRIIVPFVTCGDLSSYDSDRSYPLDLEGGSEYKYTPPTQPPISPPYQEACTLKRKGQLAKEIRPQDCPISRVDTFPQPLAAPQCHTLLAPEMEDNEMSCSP
inactive: [10] -0.149 | [11] 0.055 | [12] -0.039 | [13] 0.051 | [14] 0.059 | [3] 0.026 | [9] 0.001

DUSP22 isoform 2 (UniProt Q9NRW4)
Sequence of UniProt Q9NRW4 (Q9NRW4 whole entry, looked up): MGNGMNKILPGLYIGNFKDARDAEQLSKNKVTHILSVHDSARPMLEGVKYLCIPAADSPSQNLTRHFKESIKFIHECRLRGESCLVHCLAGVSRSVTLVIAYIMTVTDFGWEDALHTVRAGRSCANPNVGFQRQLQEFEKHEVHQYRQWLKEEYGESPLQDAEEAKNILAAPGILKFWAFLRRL
inactive: erlotinib -0.016 | [10] 0.157 | [1] 0.007 | [11] 0.075 | [15] 0.051 | [2] 0.035 | [12] 0.143 | IRAK-1-4 Inhibitor I -0.028 | ibrutinib -0.059 | [3] 0.043 | ralimetinib 0.007 | [4] 0.02 | [5] -0.092 | [6] 0.177 | [7] -0.046 | [8] 0.081 | [9] 0.007

ETFRF1 (UniProt Q6IPR1)
Sequence of UniProt Q6IPR1 (Q6IPR1 whole entry, looked up): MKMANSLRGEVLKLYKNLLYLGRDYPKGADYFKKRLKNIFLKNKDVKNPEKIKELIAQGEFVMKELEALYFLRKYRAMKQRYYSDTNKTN
inactive: erlotinib -0.032 | [10] -0.008 | [1] -0.048 | [11] 0.083 | [15] -0.064 | [2] -0.038 | [12] -0.063 | IRAK-1-4 Inhibitor I -0.002 | ibrutinib 0.062 | [3] 0.028 | ralimetinib -0.005 | [4] -0.044 | [5] -0.006 | [6] 0.049 | [7] -0.018 | [16] -0.071 | [8] 0.136 | [9] -0.02

GIPC3 (UniProt Q8TF64)
Sequence of UniProt Q8TF64 (Q8TF64 whole entry, looked up): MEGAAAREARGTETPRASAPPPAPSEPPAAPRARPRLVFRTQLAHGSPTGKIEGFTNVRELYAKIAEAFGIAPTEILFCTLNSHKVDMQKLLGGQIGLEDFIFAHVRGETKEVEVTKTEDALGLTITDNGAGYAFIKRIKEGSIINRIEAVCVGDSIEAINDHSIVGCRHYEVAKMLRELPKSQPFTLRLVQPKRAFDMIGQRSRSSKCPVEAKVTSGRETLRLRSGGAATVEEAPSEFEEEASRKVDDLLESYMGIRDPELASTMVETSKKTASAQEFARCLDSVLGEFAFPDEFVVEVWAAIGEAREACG
inactive: erlotinib -0.049 | [1] 0.091 | [15] -0.025 | [2] 0.063 | [13] 0.008 | [14] 0.139 | IRAK-1-4 Inhibitor I 0.101 | ibrutinib -0.021 | [3] -0.078 | ralimetinib -0.019 | [4] -0.011 | [5] 0.022 | [6] 0.282 | [7] -0.019 | [16] 0.185 | [8] -0.033 | [9] -0.13

ELAVL4 (UniProt P26378)
Sequence of UniProt P26378 (P26378 whole entry, looked up): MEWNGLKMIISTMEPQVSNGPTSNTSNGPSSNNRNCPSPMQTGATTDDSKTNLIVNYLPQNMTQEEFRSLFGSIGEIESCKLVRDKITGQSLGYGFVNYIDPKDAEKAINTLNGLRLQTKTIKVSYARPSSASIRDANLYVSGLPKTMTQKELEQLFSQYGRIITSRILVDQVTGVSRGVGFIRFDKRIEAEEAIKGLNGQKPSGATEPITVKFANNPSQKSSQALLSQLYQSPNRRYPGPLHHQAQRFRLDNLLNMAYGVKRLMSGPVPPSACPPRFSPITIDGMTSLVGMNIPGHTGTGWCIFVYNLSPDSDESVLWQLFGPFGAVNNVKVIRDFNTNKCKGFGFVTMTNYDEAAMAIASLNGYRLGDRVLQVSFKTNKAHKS
inactive: erlotinib 0.073 | [10] 0.047 | [1] -0.063 | [11] -0.047 | [2] 0.015 | [12] 0.002 | [13] 0.029 | [14] 0.036 | IRAK-1-4 Inhibitor I -0.012 | [3] -0.04 | ralimetinib 0.065 | [4] 0.064 | [5] 0.026 | [6] -0.061 | [7] -0.01 | [16] -0.005 | [8] -0.026 | [9] 0.073

EIF2B5, A0A3B3ITK8
inactive: [3] 0.015 | [6] 0.037 | [9] -0.104

ERG28 (UniProt Q9UKR5)
Sequence of UniProt Q9UKR5 (Q9UKR5 whole entry, looked up): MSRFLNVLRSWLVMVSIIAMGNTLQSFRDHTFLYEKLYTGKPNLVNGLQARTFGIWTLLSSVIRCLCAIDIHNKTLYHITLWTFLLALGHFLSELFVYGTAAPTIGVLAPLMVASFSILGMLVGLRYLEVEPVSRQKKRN
inactive: [15] -0.015 | [13] 0.072 | [14] -0.066 | ibrutinib 0.064 | [3] -0.045 | [7] 0.059 | [9] -0.004

GART (UniProt C9JZG2)
inactive: [15] 0.092 | [2] 0.007 | [13] -0.025 | [14] -0.011 | IRAK-1-4 Inhibitor I 0.078 | ibrutinib -0.062 | [3] 0.037 | ralimetinib 0.069 | [4] -0.068 | [6] -0.114 | [16] 0.083 | [8] -0.052 | [9] 0.022

EIF3I (UniProt Q5TFK1)
inactive: [3] 0.266 | [6] -0.661 | [9] -0.059

GCA (UniProt P28676)
Sequence of UniProt P28676 (P28676 whole entry, looked up): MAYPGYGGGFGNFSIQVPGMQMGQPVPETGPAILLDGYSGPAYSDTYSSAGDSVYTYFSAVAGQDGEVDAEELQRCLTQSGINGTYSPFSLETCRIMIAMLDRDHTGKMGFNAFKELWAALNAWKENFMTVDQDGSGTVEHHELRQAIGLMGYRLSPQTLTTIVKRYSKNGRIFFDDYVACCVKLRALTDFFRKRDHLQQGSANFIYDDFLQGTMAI
inactive: erlotinib -0.115 | [1] -0.037 | [3] -0.134 | [5] 0.191 | [6] 0.173 | [9] 0.123

DYRK1A isoform 2 (UniProt Q13627)
inactive: erlotinib -0.064 | [1] -0.476 | [15] 0.247 | [2] 0.069 | IRAK-1-4 Inhibitor I -0.595 | ibrutinib -0.063 | ralimetinib 0.085 | [4] -0.241 | [5] 0.005 | [16] 0.004 | [8] -0.081

FAT1 (UniProt Q14517)
inactive: erlotinib -0.004 | [1] 0.006 | [2] 0.126 | [13] -0.119 | [14] 0.128 | IRAK-1-4 Inhibitor I -0.053 | [3] -0.109 | ralimetinib -0.034 | [4] -0.016 | [5] -0.05 | [16] 0.188 | [8] 0.024 | [9] -0.105

FAM53B (UniProt Q14153)
Sequence of UniProt Q14153 (Q14153 whole entry, looked up): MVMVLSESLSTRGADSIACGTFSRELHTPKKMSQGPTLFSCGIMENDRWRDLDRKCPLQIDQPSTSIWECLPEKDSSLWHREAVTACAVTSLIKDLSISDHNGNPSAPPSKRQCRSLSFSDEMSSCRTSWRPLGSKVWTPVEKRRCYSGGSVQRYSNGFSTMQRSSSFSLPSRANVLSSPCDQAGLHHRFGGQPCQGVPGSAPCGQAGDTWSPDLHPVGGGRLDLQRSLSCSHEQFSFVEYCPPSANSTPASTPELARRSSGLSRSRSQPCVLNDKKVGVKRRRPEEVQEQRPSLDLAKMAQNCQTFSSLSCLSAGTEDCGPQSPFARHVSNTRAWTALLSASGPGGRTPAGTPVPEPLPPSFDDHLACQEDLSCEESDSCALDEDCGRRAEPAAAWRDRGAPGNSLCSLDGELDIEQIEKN
inactive: erlotinib 0.057 | [10] -0.087 | [1] -0.03 | [11] 0.015 | [15] -0.004 | [2] -0.047 | [12] -0.024 | [13] -0.034 | [14] 0.006 | IRAK-1-4 Inhibitor I 0.203 | ibrutinib 0.037 | ralimetinib -0.299 | [4] -0.084 | [5] 0.037 | [6] 0.098 | [7] 0.161 | [16] -0.07 | [8] -0.263
